Assay outcomes deposited in PubChem BioAssay by National Center for Advancing Translational Sciences (NCATS).
GLA spleen mod: inhibits or activates alpha-galactosidase in human spleen homogenate; P06280; hit rate 0.008% among 240,000; human spleen homogenate, 4MU-alpha-Gal fluorescence, 40 min; Potency, µM (series often up to 80 µM), inactives show top-dose activity change, negative = inhibition, actives largely listed as inhibitors;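 also: potency is read from the fitted curve at half-maximal effect; 0% = enzyme with vehicle and -100% = no enzyme basal signal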
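Spleen homogenate 1 ug + cpd (titration) + 4-MU-alpha-D-galactopyranoside 1 mM; 37C 40 min; 50 mM citrate/phosphate pH 5.0, 0.01% Tween-20; stop pH 10; fluorescence 365/440; AC50 via Hill.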
GAA glycogen: GAA glycogen-cleavage inhibition or activation. P10253. recombinant GAA, glycogen substrate, Amplex Red glucose oxidase fluorescence. Potency, µM (doses to about 76.4 µM), for the others: top-dose activity change, negative = inhibition, actives largely listed as inhibitors. hit rate 0.38% among 300,000. AID 2100;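 also: potency is read from the fitted curve at half-maximal effect; 0% = full enzyme reaction and -100% = no-enzyme basal signal; the screen sought inhibitors and activators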
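Recombinant human enzyme (4 nM); glycogen substrate; 37 C, 40 min, pH 5.0. Readout: coupled glucose oxidase/Amplex Red fluorescence.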
GAA spleen mod: inhibitors or activators of human alpha-glucosidase in spleen homogenate; human spleen homogenate, 4-MU-alpha-glucoside fluorescence; Potency, µM (top dose mostly 79.9 µM), inactives show top-dose activity change, negative = inhibition, usual class: inhibitors; hit rate 0.006% among 240,000;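 also: potency is read from the fitted curve at half-maximal effect; 0% = enzyme with vehicle and -100% = no enzyme basal signal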
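Human spleen homogenate (1 ug) incubated with compounds and 1 mM 4-methylumbelliferyl-alpha-D-glucopyranoside in pH 5.0 citrate/phosphate buffer, 37 C, 40 min. Stopped at pH 10; 4-MU fluorescence (Ex 365/Em 440 nm); AC50 by Hill fit.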
GAA inh: inhibitors of human lysosomal alpha-glucosidase; P10253; purified human GAA, 4-MU-alpha-glucoside fluorescence; Potency, µM (top dose mostly 76.9 µM), for inactives: at the top dose activity change, negative = inhibition, most hits filed as inhibitors; hit rate 0.005% among 200,000; AID 1466;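 also: potency is read from the fitted curve at half-maximal effect; plate controls were uninhibited enzyme wells for no effect and no-enzyme background for full effect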
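Read-out is 4-methylumbelliferone fluorescence (Ex 365/Em 440 nm) after NaOH/glycine stop at pH 10. Enzyme 4 nM, substrate 400 uM, pH 5.0 citrate buffer, 20 min room temperature; AC50 from Hill-equation concentration-response.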
GLA inh pH 4.5: alpha-galactosidase A (human) inhibition, pH 4.5. P06280. purified enzyme, 4-MU-alpha-Gal fluorescence, pH 4.5. activity change, negative = inhibition, % at 105 µM. 230,000 tested, under 10 active;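 also: 0% = full activity with enzyme and -100% = basal without enzyme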
Target sequence (P06280 whole entry, looked up): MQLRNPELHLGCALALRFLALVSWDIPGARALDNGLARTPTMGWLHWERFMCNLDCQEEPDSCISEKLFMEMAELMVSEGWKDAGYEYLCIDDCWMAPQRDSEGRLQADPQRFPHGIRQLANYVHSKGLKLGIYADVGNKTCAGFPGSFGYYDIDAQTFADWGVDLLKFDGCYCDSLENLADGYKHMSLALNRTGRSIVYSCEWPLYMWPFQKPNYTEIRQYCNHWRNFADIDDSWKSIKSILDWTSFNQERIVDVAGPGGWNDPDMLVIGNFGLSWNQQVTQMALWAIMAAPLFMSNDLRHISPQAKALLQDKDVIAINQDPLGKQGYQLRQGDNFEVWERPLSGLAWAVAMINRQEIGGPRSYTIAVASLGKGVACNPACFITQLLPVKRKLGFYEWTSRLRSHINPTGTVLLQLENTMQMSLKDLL
* marks the source's active call; other numbers are inactive results; [ ] = remark or other dose. Most compounds without a hit are left out; they make up all but 0.4% or so of the library. Calls follow the shape of the dose curve; as a rule, active = well fitted curve in the direction sought with a large enough effect; inconclusive = small, poorly fitted or top-dose-only effect, or another doubt; inactive = no such curve, though single readings can be large; an effect the other way counts as inactive or inconclusive.

`CC(=O)N1CCN(c2ccc(NCc3ccc4c(c3)OCO4)cc2)CC1` gave GLA spleen mod -9%, GAA glycogen 22µM*, GAA spleen mod -7%, GAA inh 8% and GLA inh pH 4.5 6.
Screening CC(=O)N1CCN(c2ccc(NCc3ccc(C)s3)cc2)CC1 returned GLA spleen mod -3%, GAA glycogen 16µM*, GAA spleen mod -7%, GAA inh -2%[15.4 µM] and GLA inh pH 4.5 2.
COc1ccc(C(=O)COC(=O)CN2CC(=O)Oc3ccccc32)cc1Br was read as GLA spleen mod -3%, GAA glycogen 3.1µM*, GAA spleen mod -4%, GAA inh 6% and GLA inh pH 4.5 3.
`O=C(c1ccc2c(c1)OCO2)N1CCN(c2ccccc2)CC1` gave GLA spleen mod 4%, GAA glycogen 7%, GAA spleen mod 4%, GAA inh -6% and GLA inh pH 4.5 -6.
Screening Cc1c(NCc2cc(Cl)cc(Cl)c2O)c(=O)n(-c2ccccc2)n1C returned GLA spleen mod 2%, GAA glycogen 10µM*, GAA spleen mod -2%, GAA inh -13% and GLA inh pH 4.5 -4.
Screening COc1ccc(S(=O)(=O)Nc2cc3c(cc2NCc2ccccc2)n(C)c(=O)n3C)cc1 returned GAA glycogen 10µM*.
Screening O=C1C2=CC[C@@H]3C(=O)N(c4ccc(F)cc4F)C(=O)[C@H]3[C@H]2[C@H](O)[C@H]2O[C@H]12 returned GLA spleen mod -9%[17.5 µM] and GAA spleen mod 0%[17.4 µM].
CC(C)C[C@H](NC(=O)[C@@H](Cc1c[nH]c2ccccc12)NC(=O)[C@H](Cc1ccc(O)cc1)NC(=O)[C@H](CO)NC(=O)[C@H](Cc1c[nH]c2ccccc12)NC(=O)[C@H](Cc1cnc[nH]1)NC(=O)[C@@H]1CCC(=O)N1)C(=O)N[C@@H](CCCN=C(N)N)C(=O)N1CCC[C@H]1C(=O)NCC(N)=O was read as GLA spleen mod -2% and GAA spleen mod 3%.
Screening Nc1ccccc1C(=O)NNc1c2ccccc2nc2ccccc12 returned GLA spleen mod 8%, GAA glycogen 40µM*, GAA spleen mod 1% and GLA inh pH 4.5 -1.
For O=C(c1ccc(Nc2nccc(-c3cc4ccccc4s3)n2)cc1)N1CCC(N2CCCC2)CC1 the results were GLA spleen mod -8% and GAA spleen mod -23%.
C=C1CC2C(=O)N(Cc3cc(OC)ccc3OC)C(C(=O)OCC)C1N2C (stereo not given) was read as GLA spleen mod -7% and GAA spleen mod -1%.
For Cc1ccc(/C=N/c2sc3c(c2C#N)CCCCC3)o1 the results were GLA spleen mod 4%, GAA glycogen inconclusive, GAA spleen mod 4%, GAA inh -3% and GLA inh pH 4.5 2.
`O=C1Cc2cc(S(=O)(=O)N3CCN(c4ccc([N+](=O)[O-])cc4)CC3)ccc2N1` gave GAA glycogen 8.2µM*.
Screening CO[C@@H]1COC(=O)CCC[C@@H](C)[C@H](OC)COC(=O)[C@H](Cc2ccccc2)NC(=O)C/C=C\[C@H]1C returned GLA spleen mod 0%[17.5 µM] and GAA spleen mod 6%[17.4 µM].
Screening C#C[C@]1(O)CCC2C3CCC4=Cc5oncc5C[C@@]4(C)C3CC[C@@]21C (stereo not given in full) returned GLA spleen mod -14%, GAA spleen mod -5% and GLA inh pH 4.5 0.
`CC[C@H](C)[C@H](N)C(=O)N[C@@H](CC(N)=O)C(=O)N1CCC[C@H]1C(=O)N[C@H](C(=O)N[C@@H](Cc1ccc(O)cc1)C(=O)N[C@@H](CCCN=C(N)N)C(=O)N[C@@H](CC(C)C)C(=O)N[C@@H](CCCN=C(N)N)C(=O)N[C@@H](Cc1ccc(O)cc1)C(N)=O)[C@@H](C)CC` gave GLA spleen mod 4% and GAA spleen mod -8%.
Cc1ccc(-c2nc3ncccn3c2Nc2ccccc2C)o1 was read as GLA spleen mod -2%, GAA glycogen inconclusive, GAA spleen mod -4%, GAA inh -6% and GLA inh pH 4.5 -6.
For O=C1Cc2cc(S(=O)(=O)N3CCN(c4ccc(O)cc4)CC3)ccc2N1 the results were GAA glycogen 6.7µM*.
For O=C(CSc1ncc(C(F)(F)F)cc1Cl)N1CCN(S(=O)(=O)c2ccccc2)CC1 the results were GLA spleen mod 5%, GAA glycogen inconclusive, GAA spleen mod -30%, GAA inh 35µM* and GLA inh pH 4.5 -8.
Screening O=C(O)c1ccc(O)cc1 returned GLA spleen mod -6% and GAA spleen mod 0%.
Screening COc1cc(C/C=C\c2ccccc2)c(OC)cc1O returned GLA spleen mod -11%, GAA spleen mod -6% and GLA inh pH 4.5 -14.
Cc1[nH]n(-c2cccc3ccccc23)c(=O)c1/C=N/c1sc2c(c1C#N)CCC2 was read as GLA spleen mod 9%, GAA glycogen 20µM*, GAA spleen mod 4%, GAA inh -15% and GLA inh pH 4.5 -7.
Screening CCOc1ccccc1-c1nnc2n1N=C(c1ccc(OC)c(OC)c1)CS2 returned GLA spleen mod -6% and GAA spleen mod 3%.
COC(=O)c1ccccc1NS(=O)(=O)c1ccc(Cl)nc1 was read as GLA spleen mod 0%, GAA glycogen 1%, GAA spleen mod -4%, GAA inh 3% and GLA inh pH 4.5 -2.
`Cc1ccc(-c2nc3cnccn3c2Nc2c(C)cccc2C)o1` gave GLA spleen mod 0%, GAA glycogen 3.5µM*, GAA spleen mod 0%, GAA inh -11%[15.4 µM] and GLA inh pH 4.5 9.
`Cc1ccccc1C(=O)NN1C(=O)CSC1=S` gave GLA spleen mod 6%, GAA glycogen inconclusive, GAA spleen mod 4%, GAA inh -1% and GLA inh pH 4.5 -5.
Screening CC(C)CCC[C@@H](C)[C@@H]1CC[C@H]2C3=CC=C4CC(O)CC[C@]4(C)[C@H]3CC[C@@]21C (stereo not given in full) returned GLA spleen mod -6% and GAA spleen mod -3%.
